# Results taken from PubChem BioAssay.
# Activity calls are given as the source filed them. Unless noted, the rule behind the calls is not given here.
# Experiments:
# [1] = compounds binding Alexa647 anti-His antibody – biochemical, small-molecule microarray, 635 nm fluorescence, artefact control for SMM control protein annotation, primary screen (AID 1128); conditions: higher = more signal;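 note: score merges feature fluorescence with signal-to-noise for each printed compound spot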
# [2] = tested on: Human papillomavirus type 1a E7 protein (residues 1-88); assay: HPV1a E7 small-molecule binders, primary screen, biochemical, small-molecule microarray, residues 1-88, 635 nm (AID 1129); conditions: small-molecule microarray binding, fluorescence 635 nm; higher = more signal
# [3] = molecular target: Focal adhesion kinase 1 (Homo sapiens) (UniProt Q05397); assay: PTK2 protein binding on printed compound slides – biochemical, small-molecule microarray, 635/667 nm fluorescence, BSA, DTT, primary screen (AID 1130); conditions: 635 nm fluorescence, higher = more signal;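 note: composite of spot emission at 667 nm and signal to noise over triplicate slides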
# [4] = tested on: Fibrinogen (Alexa647-labelled); assay: Alexa647-fibrinogen binding to printed small molecules – biochemical, small-molecule microarray, 635/667 nm fluorescence, artefact control for SMM control-protein annotation, profiling panel (AID 1131); conditions: fibrinogen-A647 binding fluorescence, higher = more signal;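 note: z-score merges 667 nm fluorescence with per-spot signal-to-noise over triplicate slides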
# [5] = molecular target: Follistatin (Homo sapiens) (UniProt P19883); assay: FST protein binding to printed compounds – biochemical, small-molecule microarray, 635/667 nm fluorescence, primary screen (AID 1132); conditions: 635 nm fluorescence, higher = more signal
# [6] = molecular target: Fibroblast growth factor 2 (Homo sapiens) (UniProt P09038); assay: basic fibroblast growth factor binding to printed compounds – biochemical, small-molecule microarray, 635/667 nm fluorescence, primary screen (AID 1133); conditions: FGF2, fluorescence 635/667, higher = more signal
# [7] = JC-1 mitochondrial potential readout, lung cancer cells – cell-based, A549, JC-1 fluorescence, basal, 24 h, 100 nL, profiling panel (AID 1138); conditions: higher = more signal;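 note: A549 lung adenocarcinoma cells under basal conditions with no added stimulus; test concentration not given here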
# [8] = tested on: Lefty1; assay: Lefty1 protein binding to printed compounds – biochemical, small-molecule microarray, 635/667 nm fluorescence, primary screen (AID 1139); conditions: fluorescence 635/667, higher = more signal
# [9] = tested on: wheat germ agglutinin (Triticum aestivum), Alexa647-labelled; assay: Alexa647-WGA lectin binding to printed small molecules – biochemical, small-molecule microarray, 635/667 nm fluorescence, artefact control for SMM control-protein annotation, profiling panel (AID 1140); conditions: WGA-A647 binding, 635 nm fluorescence, higher = more signal;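 note: score merges 667 nm feature emission with signal to noise over triplicate slides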
# [10] = molecular target: Luciferin 4-monooxygenase (Photinus pyralis) (UniProt P08659); assay: inhibition of purified Photinus pyralis luciferase – biochemical, luminescence, purified enzyme, 2006 set, primary screen (AID 1141); conditions: purified firefly luciferase, SteadyGlo luminescence, 30 min; higher = more signal, called active from +8 up or from −8 down;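 note: cell-free assay with purified firefly luciferase at 100 ng per well in PBS; test concentration not given here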
# [11] = tested on: Wnt5a (protein binding on small-molecule microarray); assay: small molecules binding Wnt5a protein – biophysical, small-molecule microarray, 635/667 nm fluorescence, primary screen (AID 1142); conditions: 635 nm fluorescence, higher = more signal;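 note: fluorescence read at 667 nm with signal to noise per printed feature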
# [12] = ATP-based viability of Huh7 replicon cells – cell-based, CellTiter-Glo luminescence, basal, 48 h, cytotoxicity control for HCV replication inhibitor project, primary screen (AID 1143); conditions: higher = more signal, called active from +8 up or from −8 down;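 note: Huh7 hepatoma cells carrying a hepatitis C replication reporter with no stimulus; test concentration not given here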
# [13] = Pseudomonas biofilm growth suppression – PAO1 strain, BacTiter-Glo luminescence, LB-PBS, primary screen (AID 1144); conditions: P. aeruginosa PAO1 biofilm, 12 h, higher = more signal
# [14] = basal CRE-LacZ reporter activity in PC12 – cell-based, unstimulated, primary screen (AID 1145); conditions: no forskolin, luminescence, 4.5 h, higher = more signal, called active from +8 up or from −8 down
# [15] = forskolin-driven CRE-LacZ activity in PC12 – cell-based, CRE-LacZ reporter, forskolin-stimulated, primary screen (AID 1146); conditions: luminescence, 4.5 h, higher = more signal, called active from +8 up or from −8 down;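 note: PC12 cells with 6xCRE LacZ reporter stimulated by forskolin 10 µM; beta-galactosidase reporter signal reflecting CREB driven transcription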
# [16] = molecular target: Streptavidin (Streptomyces avidinii) (UniProt P22629); assay: compounds binding control protein streptavidin – biophysical, small-molecule microarray, 635/667 nm fluorescence, artefact control for SMM compound annotation, primary screen (AID 1147); conditions: higher = more signal;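 note: signal reflects streptavidin binding to arrayed compounds as a control protein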
# [17] = probe aInhba binding on compound microarray – biochemical, small-molecule microarray, 635/667 nm fluorescence, primary screen (AID 1148); conditions: higher = more signal;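 note: score merges 667nm spot fluorescence with signal-to-noise for antibody binding to printed compounds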
# [18] = molecular target: Torsin-1A (Homo sapiens) (UniProt O14656); assay: TOR1A wild-type binding on microarray – cell lysate, small-molecule microarray, lysate, 635/667 nm, primary screen (AID 1149); conditions: COS7 hTOR1A-WT lysate, 635 nm fluorescence, higher = more signal
# [19] = molecular target: Torsin-1A (Homo sapiens) (UniProt O14656); assay: torsin A mutant lysate binding on microarrays – cell lysate, small-molecule microarray, COS7 lysate, 635/667 nm fluorescence, primary screen (AID 1150); conditions: COS7 hTOR1A mutant lysate, 635 nm fluorescence, higher = more signal;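 note: score pools 667 nm emission and signal to noise measuring lysate protein binding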
# [20] = tested on: Sonic hedgehog protein (Shh); assay: Sonic hedgehog microarray binding compounds – biochemical, small-molecule microarray, 635/667 nm fluorescence, primary screen (AID 1151); conditions: 635 nm fluorescence, higher = more signal;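 note: Shh protein binding to compounds spotted on small-molecule microarray slides; score combines spot fluorescence intensity with signal-to-noise across triplicate slides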
# Chain of Focal adhesion kinase 1 (Homo sapiens) (Q05397 whole entry, looked up): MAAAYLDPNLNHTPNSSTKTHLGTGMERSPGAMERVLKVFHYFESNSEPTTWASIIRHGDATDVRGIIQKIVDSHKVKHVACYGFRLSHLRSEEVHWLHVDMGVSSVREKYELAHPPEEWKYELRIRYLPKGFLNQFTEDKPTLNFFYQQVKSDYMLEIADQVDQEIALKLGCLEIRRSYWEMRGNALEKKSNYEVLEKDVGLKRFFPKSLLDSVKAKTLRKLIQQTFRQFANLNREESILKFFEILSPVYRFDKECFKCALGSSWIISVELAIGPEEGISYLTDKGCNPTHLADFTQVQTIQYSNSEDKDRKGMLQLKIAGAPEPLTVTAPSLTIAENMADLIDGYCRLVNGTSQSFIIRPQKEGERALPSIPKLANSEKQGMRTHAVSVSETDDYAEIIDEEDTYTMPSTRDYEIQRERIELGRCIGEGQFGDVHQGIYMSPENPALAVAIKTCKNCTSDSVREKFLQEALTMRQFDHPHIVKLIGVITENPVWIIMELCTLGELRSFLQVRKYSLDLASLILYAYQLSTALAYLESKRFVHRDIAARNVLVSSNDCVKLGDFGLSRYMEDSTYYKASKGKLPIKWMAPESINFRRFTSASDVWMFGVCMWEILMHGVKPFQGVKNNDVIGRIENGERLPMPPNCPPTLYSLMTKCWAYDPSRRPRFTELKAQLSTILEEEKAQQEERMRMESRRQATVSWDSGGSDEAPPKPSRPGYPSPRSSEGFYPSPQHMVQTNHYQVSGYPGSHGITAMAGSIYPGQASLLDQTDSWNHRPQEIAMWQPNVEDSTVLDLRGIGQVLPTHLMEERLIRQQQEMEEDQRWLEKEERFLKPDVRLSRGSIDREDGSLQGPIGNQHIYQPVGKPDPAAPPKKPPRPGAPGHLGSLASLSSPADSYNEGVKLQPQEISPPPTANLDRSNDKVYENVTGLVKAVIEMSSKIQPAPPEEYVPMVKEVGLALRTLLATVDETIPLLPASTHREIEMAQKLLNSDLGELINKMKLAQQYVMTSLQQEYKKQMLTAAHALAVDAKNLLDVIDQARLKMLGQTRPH
# Chain of Torsin-1A (Homo sapiens) (O14656 whole entry, looked up): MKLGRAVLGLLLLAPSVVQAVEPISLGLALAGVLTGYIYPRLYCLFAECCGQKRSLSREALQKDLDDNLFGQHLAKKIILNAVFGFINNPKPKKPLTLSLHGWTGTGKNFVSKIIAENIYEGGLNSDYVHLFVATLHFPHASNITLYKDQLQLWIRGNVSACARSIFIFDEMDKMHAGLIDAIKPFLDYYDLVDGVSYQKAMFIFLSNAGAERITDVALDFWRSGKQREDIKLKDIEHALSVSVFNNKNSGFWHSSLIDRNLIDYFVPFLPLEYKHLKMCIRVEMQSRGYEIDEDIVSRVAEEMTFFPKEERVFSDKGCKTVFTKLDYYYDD
# Chain of Streptavidin (Streptomyces avidinii) (P22629 whole entry, looked up): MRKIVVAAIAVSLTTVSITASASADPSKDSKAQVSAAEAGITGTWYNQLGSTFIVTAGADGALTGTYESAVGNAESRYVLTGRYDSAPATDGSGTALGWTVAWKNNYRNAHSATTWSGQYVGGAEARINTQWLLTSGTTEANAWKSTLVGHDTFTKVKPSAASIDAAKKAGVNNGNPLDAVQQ
# Chain of Fibroblast growth factor 2 (Homo sapiens) (P09038 whole entry, looked up): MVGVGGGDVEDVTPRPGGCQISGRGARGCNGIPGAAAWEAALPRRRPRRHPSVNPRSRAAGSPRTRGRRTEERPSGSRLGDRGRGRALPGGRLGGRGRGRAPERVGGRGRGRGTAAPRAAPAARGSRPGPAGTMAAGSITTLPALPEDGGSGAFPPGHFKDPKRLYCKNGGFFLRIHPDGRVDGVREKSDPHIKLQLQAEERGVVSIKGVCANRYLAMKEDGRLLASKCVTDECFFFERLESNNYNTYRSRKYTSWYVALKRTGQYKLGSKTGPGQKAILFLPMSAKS
# Chain of Luciferin 4-monooxygenase (Photinus pyralis) (P08659 whole entry, looked up): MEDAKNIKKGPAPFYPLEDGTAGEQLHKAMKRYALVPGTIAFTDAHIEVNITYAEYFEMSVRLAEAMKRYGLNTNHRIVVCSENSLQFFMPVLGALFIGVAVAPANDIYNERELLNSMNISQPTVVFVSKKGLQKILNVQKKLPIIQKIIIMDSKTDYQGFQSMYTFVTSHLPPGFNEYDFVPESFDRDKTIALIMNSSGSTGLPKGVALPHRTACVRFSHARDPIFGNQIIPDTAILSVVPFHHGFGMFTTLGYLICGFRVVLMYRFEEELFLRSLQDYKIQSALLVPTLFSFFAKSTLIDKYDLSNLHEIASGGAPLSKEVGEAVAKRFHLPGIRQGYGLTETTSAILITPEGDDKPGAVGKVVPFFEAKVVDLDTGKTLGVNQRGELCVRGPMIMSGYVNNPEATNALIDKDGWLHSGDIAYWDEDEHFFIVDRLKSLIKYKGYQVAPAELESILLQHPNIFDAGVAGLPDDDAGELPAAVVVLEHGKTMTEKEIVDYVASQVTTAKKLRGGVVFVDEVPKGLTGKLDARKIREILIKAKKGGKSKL
# Chain of Follistatin (Homo sapiens) (P19883 whole entry, looked up): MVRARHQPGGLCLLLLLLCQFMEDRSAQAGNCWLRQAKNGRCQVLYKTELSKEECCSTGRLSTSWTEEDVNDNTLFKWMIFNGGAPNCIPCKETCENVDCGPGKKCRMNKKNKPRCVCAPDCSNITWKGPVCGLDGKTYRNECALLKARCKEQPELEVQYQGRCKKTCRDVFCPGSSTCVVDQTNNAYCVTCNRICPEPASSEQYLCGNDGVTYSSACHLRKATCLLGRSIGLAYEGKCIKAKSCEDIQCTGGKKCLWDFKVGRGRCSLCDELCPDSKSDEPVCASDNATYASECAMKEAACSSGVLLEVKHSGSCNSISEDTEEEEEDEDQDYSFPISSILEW
SMILES,composite z-score [1],composite z-score [2],composite z-score [3],composite z-score [4],composite z-score [5],composite z-score [6],z-score [7],composite z-score [8],composite z-score [9],z-score [10],composite z-score [11],z-score [12],z-score [13],z-score [14],z-score [15],composite z-score [16],composite z-score [17],composite z-score [18],composite z-score [19],composite z-score [20]
C=C[C@H](C)[C@@H](O)c1ccc(O)c2ccccc12,1.25,-0.655,-0.432,-0.407,1.05,0.944,-0.401,0.246,0.545,-0.322 (inactive),-0.302,-0.276 (inactive),-0.501 (inactive),-0.869 (inactive),1.63 (inactive),-0.785,-0.0471,-0.378,-0.0127,1.38
COCCOC(=O)N1C(=O)[C@@]2(c3cc(C#CCNC(N)=O)ccc31)[C@H](C(=O)N1CCN(c3ncccn3)CC1)[C@H]1C(=O)O[C@H](c3ccccc3)[C@H](c3ccccc3)N1[C@@H]2c1ccccc1OCCO,1.24,1.07,0.261,0.797,1.37,0.406,-1.55,0.889,0.749,1.05 (inactive),0.518,-1.32 (inactive),-0.94 (inactive),-0.141 (inactive),-0.44 (inactive),0.605,0.0184,0.223,0.416,0.692
C=CCC(OC(C)=O)[C@@H]1[C@@H](N(Cc2ccc(-c3cccc(C(F)(F)F)c3)o2)C(=O)c2ccc(C)cc2)c2cc(OCCCO)ccc2N1C(=O)c1ccc(-c2ccccc2)cc1 (stereo not given in full),-0.488,-0.626,0.134,-0.238,0.65,0.0875,2.31,0.899,0.639,-1.4 (inactive),0.0167,0.224 (inactive),-0.747 (inactive),-0.463 (inactive),-0.183 (inactive),0.535,0.0154,-0.245,-0.141,1.32
CCOC(=O)[C@H]1C[C@H]2O[C@@]23C[C@H]1C(=O)N1CCCC1[C@@H]3O[Si](C)(C)C(C)(C)C (stereo not given in full),-0.288,-0.311,-0.349,-0.466,-0.068,-0.0656,-0.341,0.225,-0.339,0.261 (inactive),-0.489,-2.14 (inactive),0.209 (inactive),-1.59 (inactive),-0.852 (inactive),-0.266,-0.245,-0.235,-0.178,1.1
O=C1C2C=CC(C(O)c3ccc(-c4ccccc4)s3)N(n3cnnc3)C2C(=O)N1Cc1ccccc1 (stereo not given),1.46,-0.283,0.0347,0.708,-0.279,-0.625,-1.32,-0.69,0.525,1.77 (inactive),-0.18,-0.291 (inactive),-0.669 (inactive),0.481 (inactive),0.288 (inactive),-0.116,-0.0087,-0.412,-0.468,-0.683
COc1ccc([Si](C)(C)[C@@H]2[C@@H](CC(=O)N3CCC[C@H]3CO)O[C@]3(C(=O)N(C)c4c(Br)cc(C)cc43)[C@H]2C)cc1,0.437,1.15,0.393,0.935,1.17,0.987,0.66,1.19,0.0832,-0.297 (inactive),0.29,-2.39 (inactive),0.74 (inactive),6.67 (inactive),0.157 (inactive),0.367,-0.103,0.178,0.67,1.43
CCOC(=O)C1=CCC(C(C)(C)C)N(S(=O)(=O)c2ccc(C)cc2)C1 (stereo not given),0.992,1.26,0.225,1.01,1.29,1.39,0.363,1,0.722,0.916 (inactive),0.858,-4.52 (inactive),1.19 (inactive),0.883 (inactive),0.639 (inactive),1.6,-0.0933,0.881,1.67,0.722
CN(C)CCCCNC(=O)[C@H]1C[C@H]2C(=O)N[C@@H](Cc3ccccc3)C(=O)N2[C@H]1c1ccc(O)cc1,0.499,1.16,-0.366,0.986,1.34,1.64,-0.884,1.31,1.2,0.999 (inactive),0.335,-2.14 (inactive),-1.49 (inactive),-1.9 (inactive),-0.32 (inactive),1.34,-0.128,1.87,0.734,2.09
COc1ccc([Si](C)(C)[C@H]2[C@H](CCn3cc([C@H](O)c4ccccc4)nn3)O[C@@]3(C(=O)N(Cc4cccc(N5CCC5=O)c4)c4ccccc43)[C@@H]2C)cc1,0.396,0.302,-0.0817,0.435,1.34,1.54,2.35,0.811,0.219,-0.719 (inactive),0.42,-1.67 (inactive),0.115 (inactive),2.55 (inactive),-0.157 (inactive),0.552,-0.045,0.358,0.0772,1.9
C=C(COC)C(=O)CC[C@H](OC(C)=O)c1cccc(OCCO)c1,-0.704,-0.586,-0.138,-0.708,1.2,1.49,-0.37,-0.332,-1.16,-0.679 (inactive),0.145,-3.15 (inactive),0.198 (inactive),0.942 (inactive),0.203 (inactive),-1.1,-0.142,0.315,0.142,0.9
